Compound activity from PubChem.
aSyn rescue: qHTS of alpha-syn Inhibitors. Yeast expressing alpha-synuclein, growth rescue, BacTiter-Glo, 24 h. Potency, µM (titrated, usually from 46.1 µM), actives largely listed as activators. actives 0.14% (n = 370,000). AID 652106, 2013; further: nearly all actives have a fitted effect of over 65% in size
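Rescue of yeast growth: cells expressing toxic alpha-synuclein, induced in galactose at OD600 0.02, incubated with compound 24 h at 30 C. ATP luminescence quantified growth; inhibitors of toxicity appear as activators.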
CCT chaperon mod: High-Throughput Screening for Modulators of Cytosolic Chaperonin Activity; purified chaperonin ATPase assay, HTRF ADP detection, 30 min; activity change, % (no concentration beside the values), hits read low; AID 651819, 2012; actives 0.3% (n = 360,000); in the data active means activity change below about -30%
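First, chaperonin was dispensed at 40 nM or 20 nM final depending on batch activity. Next, compounds were pinned at 76 uM and ATP added at 10 uM. After 30 min at 37 °C, ADP detection reagents ran 30 min at ambient temperature.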
TDP-43 yeast inh: qHTS of TDP-43 Inhibitors. TDP-43 expressing yeast growth rescue, BacTiter-Glo, 24 h. actives 1.8% (n = 410,000). Potency, µM (titrated, usually from 46.1 µM), hits mostly activators. AID 652104, 2013; further: nearly all actives have a fitted effect of over 50% in size
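Growth rescue of TDP-43-toxic yeast measured as ATP luminescence (BacTiter-Glo). Cells grown to mid-log in raffinose, induced in galactose at OD600=0.02, exposed to compound 24 hr at 30 deg C.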
Mm-Cpn inhibitor: Inhibitors of TCP-1 ring complex (TRiC) of Methanococcus maripaludis (MmCpn): qHTS; Chaperonin Mm-Cpn (Methanococcus maripaludis); purified Mm-Cpn ATPase, ADP Transcreener TR-FRET; Potency, µM (top dose mostly 76.9 µM), actives largely listed as inhibitors; actives 0.031% (n = 330,000); AID 504842, 2011; further: nearly all actives have a fitted effect of over 80% in size
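Inhibition of chaperonin ATP hydrolysis is measured as reduced ADP production, detected by competitive TR-FRET in which signal falls with ADP. Final enzyme 25 nM and ATP 10 uM, reacted 30 min at 37°C.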
Abeta yeast res: qHTS for compounds that reverse cellular toxicity of Amyloid beta (A-beta) peptide in yeast: Primary Screen; yeast expressing A-beta42, growth rescue, OD600, 48 h; response scale: 0% DMSO, 100% iron-clioquinol control; Potency, µM (top dose mostly 46.1 µM), actives largely listed as activators; actives 0.063% (n = 410,000); AID 1347071, 2019; further: nearly all actives have a fitted effect of over 55% in size
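Yeast A-beta toxicity model in growth medium with pinned compounds, 48 h at 30 C; growth read as absorbance at 600 nm. Normalized to FeCl3/clioquinol equimolar mix (positive) and DMSO (negative).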
FUS suppressor: qHTS for Suppressors of FUS Proteinopathy: Primary screen using FUS-linked yeast assay. S. cerevisiae FUS-expressing, growth rescue, OD600, 24 h. Potency, µM (series often up to 76.6 µM), most hits filed as activators. actives 0.24% (n = 390,000). AID 1347120, 2019; further: nearly all actives have a fitted effect of over 55% in size
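Steps: raffinose overnight preculture; dilution to OD 0.005 in 2% galactose minimal medium; compound addition (concentration series); 24hr at 30C, 99% humidity; absorbance read at 600 nm.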
Of the large screens only hits and unclear results are named; the others gave an inactive call. Hits are enriched below; roughly 2.3% of the tested compounds scored in any of these assays. Unless noted, the call rests on the fitted dose curve; in most records, active means well fitted curve in the direction sought with a large enough effect; inconclusive means small, poorly fitted or top-dose-only effect, or another doubt; inactive means no such curve, though single readings can be large; an effect the other way counts as inactive or inconclusive.

Cc1cccc(OCC(=O)Nc2cc(-c3nc4cc(Cl)ccc4o3)ccc2C)c1	none (no result: CCT chaperon mod, TDP-43 yeast inh, Mm-Cpn inhibitor, Abeta yeast res, FUS suppressor)
Clc1ccc(N2CCN(c3ccnc(Cl)n3)CC2)cc1	aSyn rescue inconclusive, TDP-43 yeast inh 18µM (no result: Mm-Cpn inhibitor)
O=C(CSc1nnc(-c2ccc(F)cc2)o1)Nc1ccccc1N1CCOCC1	aSyn rescue inconclusive, TDP-43 yeast inh 22µM (no result: Mm-Cpn inhibitor)
FC(F)(F)c1cnc(Nc2ccc(N3CCOCC3)cc2)c(Cl)c1	TDP-43 yeast inh 13µM
Cc1ccc2ccc3ccc(C)nc3c2n1	TDP-43 yeast inh 4.5µM
CCOC(=O)n1c(=O)n(Cc2ccccc2Cl)c2ccccc21	none
COc1cc(-c2nnc(SCc3c(F)cccc3Cl)o2)cc(OC)c1OC	TDP-43 yeast inh inconclusive
CN(C)c1ccc(C=O)c(F)c1	none (no result: CCT chaperon mod, TDP-43 yeast inh, Mm-Cpn inhibitor, Abeta yeast res, FUS suppressor)
O=C(C[n+]1ccc(Cl)c2ccc(Cl)cc21)c1ccc(F)cc1	none (no result: CCT chaperon mod, TDP-43 yeast inh, Mm-Cpn inhibitor, Abeta yeast res, FUS suppressor)
Cc1cc(SCC(=O)NC2CC2)nc2ccccc12	TDP-43 yeast inh inconclusive
COc1ccccc1NC(=O)CSc1nnc(-c2ccccc2C)o1	TDP-43 yeast inh 20µM (no result: aSyn rescue, CCT chaperon mod, Mm-Cpn inhibitor)
O=C(O)C(Cc1cn[nH]n1)=NO	CCT chaperon mod -51.3
COc1ccc(Cl)cc1S(=O)(=O)NC(C)C(=O)NCc1ccccn1 (stereo not given)	none
COC(=O)C1=C(C(=O)OC)[C@]2([C@H]3CC=CCN[C@@H](Cc4ccccc4)C(=O)N3Cc3ccccc3)C=C[C@H]1O2	FUS suppressor 22µM (no result: Mm-Cpn inhibitor)
Cc1ccc2c(c1)N(C(=O)Nc1cccc(C)c1C)CCO2	TDP-43 yeast inh inconclusive (no result: aSyn rescue, CCT chaperon mod, Mm-Cpn inhibitor)
COc1ccc(N2CCN(C(=O)CSc3ncnc4scc(-c5ccc(C)cc5)c34)CC2)cc1	TDP-43 yeast inh 11µM (no result: Mm-Cpn inhibitor)
C=CCN1[C@H](CC(C)C)COc2cc(F)ccc2S1(=O)=O	none (no result: aSyn rescue, CCT chaperon mod, TDP-43 yeast inh, Mm-Cpn inhibitor, Abeta yeast res)
COc1ccc(OC)c(NC(=O)c2nc(S(=O)(=O)Cc3ccccc3F)ncc2Cl)c1	none (no result: CCT chaperon mod, TDP-43 yeast inh, Mm-Cpn inhibitor, Abeta yeast res, FUS suppressor)
N#Cc1ccc(-c2c(-c3ccccc3)ncc3cc(F)ccc23)cc1	TDP-43 yeast inh 15.8µM, Mm-Cpn inhibitor inconclusive
CCN1CCCC1CN(Cc1cc2cc(C)cc(C)c2[nH]c1=O)C(=O)Nc1ccccc1OC (stereo not given)	FUS suppressor 32µM
Clc1cccc(NCc2nnc(SCc3ccccc3Cl)o2)c1	aSyn rescue 20µM, TDP-43 yeast inh 12.6µM (no result: FUS suppressor)
N#CC(=C(\N)Sc1ccccc1N)/C(C#N)=C(/N)Sc1ccccc1N	none (no result: CCT chaperon mod, TDP-43 yeast inh, Mm-Cpn inhibitor, Abeta yeast res, FUS suppressor)
COc1ccccc1NC(=O)c1c(C)cc(C)nc1SCC(=O)Nc1ccc(C)cc1	TDP-43 yeast inh 18µM, FUS suppressor inconclusive (no result: aSyn rescue, CCT chaperon mod, Mm-Cpn inhibitor)
COc1ccc2nc(-c3ccccc3)[nH]c(=O)c2c1	TDP-43 yeast inh inconclusive (no result: Mm-Cpn inhibitor)
Cc1oc(-c2ccc(C(=O)N(C)Cc3ccccc3)cc2)nc1CN1CCc2ccccc21	FUS suppressor 20µM (no result: CCT chaperon mod, Mm-Cpn inhibitor)
CCOc1ccc(CC(=O)Nc2sc(Cc3ccccc3)c(C)c2C(N)=O)cc1OCC	FUS suppressor 14.1µM
Cc1ccc(-c2nc3ccc(Br)cn3c2Cc2cccc(Cl)c2)cc1	TDP-43 yeast inh 28µM (no result: Mm-Cpn inhibitor)
Cc1cc(Nc2cccc(C(F)(F)F)c2)nc2ccc(NC(=O)c3cccc(Cl)c3)cc12	TDP-43 yeast inh 18µM, Abeta yeast res inconclusive, FUS suppressor inconclusive (no result: aSyn rescue, CCT chaperon mod, Mm-Cpn inhibitor)
COc1cccc(/C=C2/SC(=S)N(CC(=O)Nc3nccs3)C2=O)c1	none (no result: CCT chaperon mod, TDP-43 yeast inh, Mm-Cpn inhibitor, Abeta yeast res, FUS suppressor)
c1ccc(-c2csc3ncnc(N4CCc5ccccc5C4)c23)cc1	TDP-43 yeast inh 11µM (no result: FUS suppressor)
CCN1CCCC1CN(Cc1cc2ccc(C)cc2[nH]c1=O)C(=S)Nc1ccc(OC)cc1OC (stereo not given)	none
C=CCSc1nnc(-c2ccncc2)n1-c1ccc(OCC)cc1	none
Cc1ccc(-n2ncc(C(=O)NCCc3ccsc3)c2C2CCN(C(=O)OC(C)(C)C)CC2)cc1C	none (no result: aSyn rescue, CCT chaperon mod, Mm-Cpn inhibitor)
CCOC(=O)c1cc2c(=O)n3cccc(C)c3nc2n(Cc2ccco2)c1=NC(=O)c1cccnc1	FUS suppressor inconclusive
